Experimental data published in PubChem BioAssay (NCATS).
Records with an inconclusive call do not appear. A call without a number means that no potency is given here. Unmarked numbers belong to inactive results. Active and inactive are the calls of the source. The call rests on the fitted dose curve; in most records, active means well fitted cell-killing curve with a large enough effect; inconclusive means small, poorly fitted or top-dose-only effect, or effect the other way; inactive means flat fitted curve, though single readings scatter.

These compounds were tested on CASKI (assay: Primary qHTS to identify gynecologic anti-cancer compounds using libraries of approved drugs and bioactive compounds (AID 1345084; further: nearly all actives have a fitted effect of over 55% in size)). Conditions: Gynecologic cancer cell panel viability, ATPlite luminescence, 48 h; series mostly up to 57.5 µM.
How it was run: (§1)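 Cells, 1,000 per well, were allowed to settle for 16 h at 37 C before compound addition. Five concentrations were tested for 48 h, and viability was read by ATPlite luminescence after 15 min at room temperature.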
Potency means the concentration at half of the fitted maximal effect.

SMILES	Potency	activity change, negative = cytotoxicity
Cc1cc(-c2nc3cc(F)ccc3s2)ccc1NC(=O)[C@@H](N)CCCCN	14.1 µM (active)	–
Cc1ccccc1CN1CCn2c1nc1c(c2=O)CN(Cc2ccccc2)CC1	inactive	–
C=C(C)C(=O)O[C@H]1/C(C=O)=C\CC/C(CO)=C/[C@H]2OC(=O)C(=C)[C@@H]2[C@@H]1OC	inactive	–
C[C@@H]1CC[C@]2(C(=O)O)CC[C@]3(C)C(=CCC4[C@@]5(C)CC[C@H](O)[C@](C)(C(=O)O)C5CC[C@]43C)C2[C@]1(C)O (stereo partly drawn)	inactive	–
COc1ccnc(CS(=O)c2nc3cc(OC(F)F)ccc3[nH]2)c1OC (stereo not drawn)	inactive	–
COc1ccc(-c2cnc3c(-c4cccc5ncccc45)cnn3c2)cc1	inactive	–
CC(C)(C)OC(=O)c1ncn2c1C(C)(C)Nc1ccccc1-2	inactive	–
CN1CCN(C(=O)CN[C@@H]2C[C@H]2c2ccc(OCc3ccccc3)cc2)CC1	inactive	–
CC(=O)OC/C(=C/C(=O)O)CC[C@@H]1C(C=O)=CC[C@@H]2C(C)(C)CCC[C@@]12C	inactive	–
O=C(COc1ccc2ccccc2c1Br)Nc1cccnc1	inactive	–
O=C(Nc1ccc2[nH]c(=O)oc2c1)C(=O)N1CCC(Cc2ccc(F)cc2)CC1	inactive	–
CC(=O)OC[C@]12[C@H](OC(C)=O)C(=O)[C@@H]3[C@@H](O)[C@@]14O[C@@]3(C)COC(=O)c1cccnc1[C@@H](C)[C@H](C)C(=O)O[C@@H]([C@H](O)[C@@H]2OC(C)=O)[C@]4(C)O	inactive	–
CCOc1ccc(-n2c(C(C)N(Cc3cccnc3)C(=O)Cc3ccc(F)c(C(F)(F)F)c3)nc3ncccc3c2=O)cc1 (stereo not drawn)	inactive	–
C=C1C(=O)OC2/C=C(\CO)CC/C=C(\C=O)C(O)C(OC(=O)C(C)CC)C12 (stereo not drawn)	inactive	–
Cc1ccc(N2CCN(S(=O)(=O)N3CCCCC3)CC2)c(C)c1	inactive	–
C1=C/COCc2cc(ccc2OCCN2CCCC2)Nc2nccc(n2)-c2cccc(c2)COC/1	3.55 µM (active)	–
Cn1ncnc1[C@@H]1c2n[nH]c(=O)c3cc(F)cc(c23)N[C@H]1c1ccc(F)cc1	inactive	–
O=C(Cc1c(F)cccc1F)Nc1cc(OCc2ccc(Cl)cc2)ccn1	inactive	–
CCOc1ccc(-n2c([C@@H](C)N(Cc3cccnc3)C(=O)Cc3ccc(OC(F)(F)F)cc3)nc3ncccc3c2=O)cc1	inactive	–
C=C(C)C1=C[C@@]2(C)C(=CC1=O)CC[C@@H](O)[C@@H]2C	inactive	–

SMILES	Potency	activity change, negative = cytotoxicity
C=C1/C(=C/C=C2\CCC[C@]3(C)[C@@H]([C@H](C)/C=C/[C@H](O)C4CC4)CC[C@@H]23)C[C@@H](O)C[C@@H]1O	inactive	–
CC(C)(C)c1ccc(C(=O)Nc2cc(Cl)c(Br)cc2C(=O)O)cc1	inactive	–
COc1c(C(O)CC(C)C)ccc2c1C(=O)OCc1cc(C)cc(O)c1O2 (stereo not drawn)	inactive	–
O=C(NCC1(c2nc(-c3ccccc3)cs2)CCOCC1)c1cccc(-c2noc(C(F)(F)F)n2)c1	inactive	–
C/C=C/C=C/c1cc2c(C=O)c(O)c(CC=C(C)C)cc2o1	inactive	–
Cc1ccc(N2CCN(CCC3NC(=O)c4ccccc43)CC2)cc1C (stereo not drawn)	inactive	–
CC(C)NC(=O)N1CC[C@H](N=C2Nc3cc(F)ccc3N(CC(F)F)c3ccc(Cl)cc32)C1	–	-4.9% [at 11.6 µM]
COc1ccc(CCO[C@@H]2O[C@H](CO[C@H]3OC[C@](O)(CO)[C@H]3O)[C@@H](OC(=O)/C=C/c3ccc(O)c(O)c3)[C@H](O[C@@H]3O[C@@H](C)[C@H](O)[C@@H](O)[C@H]3O)[C@H]2O)cc1OC	inactive	–
CC(=O)OC1CC(C)C2(CCC3(CC(=O)OC3O)O2)C2(C)CCCC(C)(C)C12 (stereo not drawn)	inactive	–
Cc1noc(-c2ccc(-c3ccc(CC(=O)O)cc3)cc2)c1NC(=O)O[C@H](C)c1ccccc1Cl	inactive	–
CN1CCN(c2ccc(-c3cccc(CN4CCOCC4)c3)cc2NC(=O)c2c[nH]c(=O)cc2C(F)(F)F)CC1	inactive	–
COc1cc(N(C)CCN(C)C)c(N)cc1Nc1nccc(-c2cn(C)c3ccccc23)n1	inactive	–
C=C1/C(=C/C=C2\CCC[C@@]3(C)C2CCC3[C@H](C)/C=C/[C@@H](O)C2CC2)C[C@@H](O)C[C@@H]1O (stereo partly drawn)	inactive	–
CC(C)C(C)C(O)C1CC23CC(=O)C4(O)C(=C2CCC3C1C)C=CC1(O)CC(O)CCC14C (stereo not drawn)	inactive	–
O=C(NCC1CCN(Cc2cccc(Cl)c2)CC1)[C@@H]1CCCN(c2ncnc3c2nc2n3CCCC2)C1	inactive	–
C=CC1(C)CC(O)C(C(=C)C(=O)OC)C(O)C1C(=C)CO (stereo not drawn)	inactive	–
C=C[C@](C)(O)CC[C@H]1C(C)=CC(=O)[C@H]2C(C)(C)CCC[C@]12C	inactive	–
Cn1c(SCC(=O)N2CCC[C@H]2C(=O)Nc2ccccc2-c2ccccc2)nc2ccccc21	inactive	–
Cn1ncc2cc(-c3cnc(N)c(Cl)c3N3CCC4(CCNC4=O)CC3)ccc21	inactive	–

What follows are compounds tested on Es-2 in the same assay as above. Conditions: Gynecologic cancer cell panel viability, ATPlite luminescence, 48 h; series mostly up to 57.5 µM.
How it was run: as §1

SMILES	Potency	activity change, negative = cytotoxicity
Cc1cc(-c2nc3cc(F)ccc3s2)ccc1NC(=O)[C@@H](N)CCCCN	15.8 µM (active)	–
Cc1ccccc1CN1CCn2c1nc1c(c2=O)CN(Cc2ccccc2)CC1	inactive	–
C=C(C)C(=O)O[C@H]1/C(C=O)=C\CC/C(CO)=C/[C@H]2OC(=O)C(=C)[C@@H]2[C@@H]1OC	inactive	–
C[C@@H]1CC[C@]2(C(=O)O)CC[C@]3(C)C(=CCC4[C@@]5(C)CC[C@H](O)[C@](C)(C(=O)O)C5CC[C@]43C)C2[C@]1(C)O (stereo partly drawn)	inactive	–
COc1ccnc(CS(=O)c2nc3cc(OC(F)F)ccc3[nH]2)c1OC (stereo not drawn)	inactive	–
COc1ccc(-c2cnc3c(-c4cccc5ncccc45)cnn3c2)cc1	inactive	–
CC(C)(C)OC(=O)c1ncn2c1C(C)(C)Nc1ccccc1-2	inactive	–
CN1CCN(C(=O)CN[C@@H]2C[C@H]2c2ccc(OCc3ccccc3)cc2)CC1	inactive	–
CC(=O)OC/C(=C/C(=O)O)CC[C@@H]1C(C=O)=CC[C@@H]2C(C)(C)CCC[C@@]12C	inactive	–
O=C(COc1ccc2ccccc2c1Br)Nc1cccnc1	inactive	–
O=C(Nc1ccc2[nH]c(=O)oc2c1)C(=O)N1CCC(Cc2ccc(F)cc2)CC1	inactive	–
CC(=O)OC[C@]12[C@H](OC(C)=O)C(=O)[C@@H]3[C@@H](O)[C@@]14O[C@@]3(C)COC(=O)c1cccnc1[C@@H](C)[C@H](C)C(=O)O[C@@H]([C@H](O)[C@@H]2OC(C)=O)[C@]4(C)O	inactive	–
CCOc1ccc(-n2c(C(C)N(Cc3cccnc3)C(=O)Cc3ccc(F)c(C(F)(F)F)c3)nc3ncccc3c2=O)cc1 (stereo not drawn)	inactive	–
C=C1C(=O)OC2/C=C(\CO)CC/C=C(\C=O)C(O)C(OC(=O)C(C)CC)C12 (stereo not drawn)	inactive	–
Cc1ccc(N2CCN(S(=O)(=O)N3CCCCC3)CC2)c(C)c1	inactive	–
C1=C/COCc2cc(ccc2OCCN2CCCC2)Nc2nccc(n2)-c2cccc(c2)COC/1	14.1 µM (active)	–
Cn1ncnc1[C@@H]1c2n[nH]c(=O)c3cc(F)cc(c23)N[C@H]1c1ccc(F)cc1	inactive	–
O=C(Cc1c(F)cccc1F)Nc1cc(OCc2ccc(Cl)cc2)ccn1	inactive	–
CCOc1ccc(-n2c([C@@H](C)N(Cc3cccnc3)C(=O)Cc3ccc(OC(F)(F)F)cc3)nc3ncccc3c2=O)cc1	inactive	–
C=C(C)C1=C[C@@]2(C)C(=CC1=O)CC[C@@H](O)[C@@H]2C	inactive	–

SMILES	Potency	activity change, negative = cytotoxicity
C=C1/C(=C/C=C2\CCC[C@]3(C)[C@@H]([C@H](C)/C=C/[C@H](O)C4CC4)CC[C@@H]23)C[C@@H](O)C[C@@H]1O	inactive	–
CC(C)(C)c1ccc(C(=O)Nc2cc(Cl)c(Br)cc2C(=O)O)cc1	inactive	–
COc1c(C(O)CC(C)C)ccc2c1C(=O)OCc1cc(C)cc(O)c1O2 (stereo not drawn)	inactive	–
O=C(NCC1(c2nc(-c3ccccc3)cs2)CCOCC1)c1cccc(-c2noc(C(F)(F)F)n2)c1	inactive	–
C/C=C/C=C/c1cc2c(C=O)c(O)c(CC=C(C)C)cc2o1	inactive	–
Cc1ccc(N2CCN(CCC3NC(=O)c4ccccc43)CC2)cc1C (stereo not drawn)	inactive	–
CC(C)NC(=O)N1CC[C@H](N=C2Nc3cc(F)ccc3N(CC(F)F)c3ccc(Cl)cc32)C1	–	5.14% [at 11.6 µM]
COc1ccc(CCO[C@@H]2O[C@H](CO[C@H]3OC[C@](O)(CO)[C@H]3O)[C@@H](OC(=O)/C=C/c3ccc(O)c(O)c3)[C@H](O[C@@H]3O[C@@H](C)[C@H](O)[C@@H](O)[C@H]3O)[C@H]2O)cc1OC	inactive	–
CC(=O)OC1CC(C)C2(CCC3(CC(=O)OC3O)O2)C2(C)CCCC(C)(C)C12 (stereo not drawn)	inactive	–
Cc1noc(-c2ccc(-c3ccc(CC(=O)O)cc3)cc2)c1NC(=O)O[C@H](C)c1ccccc1Cl	inactive	–
CN1CCN(c2ccc(-c3cccc(CN4CCOCC4)c3)cc2NC(=O)c2c[nH]c(=O)cc2C(F)(F)F)CC1	inactive	–
COc1cc(N(C)CCN(C)C)c(N)cc1Nc1nccc(-c2cn(C)c3ccccc23)n1	inactive	–
C=C1/C(=C/C=C2\CCC[C@@]3(C)C2CCC3[C@H](C)/C=C/[C@@H](O)C2CC2)C[C@@H](O)C[C@@H]1O (stereo partly drawn)	inactive	–
CC(C)C(C)C(O)C1CC23CC(=O)C4(O)C(=C2CCC3C1C)C=CC1(O)CC(O)CCC14C (stereo not drawn)	inactive	–
O=C(NCC1CCN(Cc2cccc(Cl)c2)CC1)[C@@H]1CCCN(c2ncnc3c2nc2n3CCCC2)C1	inactive	–
C=CC1(C)CC(O)C(C(=C)C(=O)OC)C(O)C1C(=C)CO (stereo not drawn)	inactive	–
C=C[C@](C)(O)CC[C@H]1C(C)=CC(=O)[C@H]2C(C)(C)CCC[C@]12C	inactive	–
Cn1c(SCC(=O)N2CCC[C@H]2C(=O)Nc2ccccc2-c2ccccc2)nc2ccccc21	inactive	–
Cn1ncc2cc(-c3cnc(N)c(Cl)c3N3CCC4(CCNC4=O)CC3)ccc21	inactive	–
